The source made the active and inactive calls. Rule for the calls: active = hit-call score of the fitted dose curve at least 0.9, where 1 is the maximum; inactive = score below 0.9.
molecular target: Transcription factor Sp1 (Homo sapiens) (UniProt P08047); test: ATG_Sp1_CIS: Attagene CIS-FACTORIAL HepG2 Assay for human Specificity Protein 1 (Sp1) (AID 2282961); settings: HepG2 Sp1 cis-reporter transcription, actives raise or lower the signal
Method: ATG_CIS is a cell-based, multiplexed-readout assay that uses HepG2, a human liver cell line, with measurements taken at 24 hours after chemical dosing in a 24-well plate.ATG_Sp1_CIS is one of 52 assay component(s) measured or calculated from the ATG_CIS assay. It is designed to make measurements of mRNA induction, a form of inducible reporter, as detected with fluorescence intensity signals by Reverse transcription polymerase chain reaction (RT-PCR) and Capillary electrophoresis technology.Data from the assay component ATG_Sp1_CIS was analyzed into 1 assay endpoint. This assay endpoint, ATG_Sp1_CIS, was analyzed with bidirectional fitting relative to DMSO as the negative control and baseline of activity. Using a type of inducible reporter, measures of mRNA for gain or loss-of-signal activity can be used to understand the reporter gene at the transcription factor-level as they relate to the gene SP1. Furthermore, this assay endpoint can be referred to as a primary readout, because this assay has produced multiple assay endpoints where this one serves a reporter gene function. To generalize the intended target to other relatable targets, this assay endpoint is annotated to the dna binding intended target family, where the subfamily is zinc finger.
Human liver HepG2 cells are transiently transfected with multiple reporter transcription units (MRTUs) in 6-well plates using FuGene 6 reagent (Roche; 3 ml FuGene/1 mg DNA). The MRTU constructs are regulated by a cis-regulating element (promoter). […] A major difference between the CIS and TRANS system is that in CIS activities of endogenous TFs are measured, whereas the TRANS assay evaluates changes in activities of exogenous, chimeric NR-Gal4 proteins. […] At the end of 24 hour incubation, total RNA was isolated using TriZol reagent (Invitrogen). The isolated RNA is then reverse-transcribed using oligo(dT) primer and Mo-MLV reverse transcriptase (Invitrogen) with DNAse I (Ambion) treatment for 30 min. The one-tenth of the produced cDNA was amplified by PCR using Taq DNA polymerase (Invitrogen) and two reporter sequence-specific primers. The PCR products were fluorescently labeled by primer extension with 6-arboxyfluorescein (6-FAM) 5'-labeled reporter sequence-specific primer (2 min at 95 C, 20 s at 68 C and 10 min at 72 C) and these products were digested with 5U of HpaI (New England Biolabs) for 2h at 37 C. The fragments were purified using Qiaquick PCR columns (Qiagen), analyzed on an ABI 3130xL genetic analyzer (Applied Biosystems) with peak positions identified by using a set of X-rhodamine (ROX)-labeled MapMarker1000 molecular weight standards (BioVentures). The raw capillary electrophoresis data was processed using Attagraph software (Attagene).

Sequence of Transcription factor Sp1 (Homo sapiens) (P08047 whole entry, looked up): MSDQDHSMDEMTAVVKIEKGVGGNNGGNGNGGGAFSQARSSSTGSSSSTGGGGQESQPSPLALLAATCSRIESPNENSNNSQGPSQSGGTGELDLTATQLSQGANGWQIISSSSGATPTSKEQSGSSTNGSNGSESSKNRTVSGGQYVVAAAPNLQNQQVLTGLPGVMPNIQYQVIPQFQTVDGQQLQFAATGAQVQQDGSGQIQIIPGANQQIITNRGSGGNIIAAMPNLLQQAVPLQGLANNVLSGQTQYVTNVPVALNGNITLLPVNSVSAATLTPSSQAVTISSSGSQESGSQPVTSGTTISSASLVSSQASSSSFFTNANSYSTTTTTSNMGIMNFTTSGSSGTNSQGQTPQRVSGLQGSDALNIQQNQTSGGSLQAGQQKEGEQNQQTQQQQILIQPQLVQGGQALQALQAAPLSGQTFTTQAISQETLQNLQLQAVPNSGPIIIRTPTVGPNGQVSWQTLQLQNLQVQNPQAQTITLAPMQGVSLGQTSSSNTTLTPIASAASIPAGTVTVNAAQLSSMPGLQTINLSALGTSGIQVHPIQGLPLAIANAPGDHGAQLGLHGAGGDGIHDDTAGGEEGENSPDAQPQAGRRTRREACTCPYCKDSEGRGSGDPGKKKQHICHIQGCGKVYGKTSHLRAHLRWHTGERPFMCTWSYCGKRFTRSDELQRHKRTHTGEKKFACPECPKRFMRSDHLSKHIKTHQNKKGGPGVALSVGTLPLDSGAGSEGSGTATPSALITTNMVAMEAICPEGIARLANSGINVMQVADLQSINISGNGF

| SMILES | outcome | AC50 |
| --- | --- | --- |
| CN(C1CCCCC1)C1CCCCC1 | inactive |  |
| O=NN1CCCCCCC1 | inactive |  |
| CNC(=O)O/N=C/C(C)(C)S(C)(=O)=O | inactive |  |
| CCOC(=O)Cc1ccccc1 | inactive |  |
| OC[C@@H](O)[C@H]1O[C@@H]2O[C@H](C(Cl)(Cl)Cl)O[C@@H]2[C@H]1O | inactive |  |
| CNC(=O)CSP(=O)(OC)OC | inactive |  |
| CCN(CC)C(=O)C(Cl)=C(C)OP(=O)(OC)OC | inactive |  |
| NC(=O)c1ccc(N)nc1 | inactive |  |
| Cc1ccc2nc3sc(=O)sc3nc2c1 | inactive |  |
| CCOC(=O)OC1=C(c2cc(C)ccc2C)C(=O)NC12CCC(OC)CC2 (stereo not given) | inactive |  |
| O=C(Cl)OCCOCCOC(=O)Cl | inactive |  |
| O=C(CBr)c1ccc(O)cc1 | inactive |  |
| O=[N+]([O-])c1ccccc1O | inactive |  |
| Cc1cc(Cl)ccc1N | inactive |  |
| O=C=Nc1ccc(Cl)cc1 | inactive |  |
| O=[N+]([O-])c1cc([As](=O)(O)O)ccc1O | inactive |  |
| CCOP(=S)(OCC)SCS(=O)(=O)C(C)(C)C | inactive |  |
| CCOP(=S)(OCC)SCSc1cc(Cl)ccc1Cl | inactive |  |
| OCCCCO | inactive |  |
| CC(C)[C@H](C(=O)OC(C#N)c1cccc(Oc2ccccc2)c1)c1ccc(OC(F)F)cc1 (stereo not given in full) | inactive |  |

| SMILES | outcome | AC50 |
| --- | --- | --- |
| C=CCN=C=S | inactive |  |
| N#Cc1cccnc1 | inactive |  |
| C=CCOC(F)(C(F)(F)F)C(F)(F)F | inactive |  |
| O=C(O)CC(O)(CC(=O)O)C(=O)O | inactive |  |
| c1ccc2sc(SNC3CCCCC3)nc2c1 |  | 184 µM (active) |
| CCCCN(CCCCO)N=O | inactive |  |
| CC[N+](CC)(CC)CC | inactive |  |
| Cc1cccc(OP(=O)(Oc2cccc(C)c2)Oc2cccc(C)c2)c1 | inactive |  |
| CC(C)[C@@H](Nc1ccc(C(F)(F)F)cc1Cl)C(=O)OC(C#N)c1cccc(Oc2ccccc2)c1 (stereo not given in full) | inactive |  |
| CCN(N=O)C(N)=O | inactive |  |
| CC(C)N(C(=O)CCl)c1ccccc1 |  | 26.5 µM (active) |
| CC(c1ccccc1)(c1ccc(O)cc1)c1ccc(O)cc1 | inactive |  |
| Brc1c(Br)c(Br)c(Oc2c(Br)c(Br)c(Br)c(Br)c2Br)c(Br)c1Br | inactive |  |
| O=[N+]([O-])c1ccc(Nc2ccccc2)cc1 | inactive |  |
| O=NN1CCOCC1 | inactive |  |
| CCCCCCCCBr | inactive |  |
| ClCCCCl | inactive |  |
| ClCc1ccccc1Cl |  | 100 µM (active) |
| C=CC(Cl)CCl (stereo not given) | inactive |  |
| COCC(=O)N(c1c(C)cccc1C)[C@H](C)C(=O)OC | inactive |  |

From PubChem BioAssay (EPA / NIEHS)
